Measured values: PubChem BioAssay AID1159580 (chemical genetic matrix, 2015)
“And” between values parts separate entries of the source, which are not always exact repeats. Equal entries are not always repeated. The campaign covered roughly 5,500 compounds. About 2,000 (36%) were called active. Another 18% or so got no clear call; they are omitted. No stated cut-off is given here; in the data, active means normalized growth mostly below about 0.91 (no sharp cut-off); inconclusive means no clear call, values can overlap the other calls; inactive means mostly above about 0.92. The list shows a part of the results.

Assay: chemical genetic growth profiling, strain panel (AID 1159580);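 further: tested at 20 µM; growth read once vehicle control cultures reached saturation at 30 °C; 1 = growth at the plate median or of vehicle wells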
Settings: S. cerevisiae deletion strains, growth OD

Which normalized growth (locus YAL021C, strain ccr4, stronger effect = lower value) does the source give for `C[C@]12CCC3C(CC[C@H]4C[C@@H](O)CC[C@]34C)C1CCC2=O` (some centres undefined) here?
The normalized growth was 0.854 (active).

And the normalized growth (locus YAL026C, strain drs2, stronger effect = lower value)?
The normalized growth was 0.505 (active).

What about the normalized growth (locus YAL030W, strain snc1, stronger effect = lower value) of the same compound?
The normalized growth was 1.01 (inactive).

What about the normalized growth (locus YBL061C, strain skt5, stronger effect = lower value) of the same compound?
The normalized growth was 1.02 (inactive).

And the normalized growth (locus YBR009C, strain hhf1, stronger effect = lower value)?
Its normalized growth is 0.896 (active).

And the normalized growth (locus YBR021W, strain FUR4, stronger effect = lower value)?
The normalized growth was 0.857 (inactive).

And the normalized growth (locus YBR023C, strain chs3, stronger effect = lower value)?
The normalized growth was 0.989 (inactive).

And the normalized growth (locus YBR171W, strain sec66, stronger effect = lower value)?
The normalized growth was 1.01 (inactive).

What about the normalized growth (locus YBR229C, strain ROT2, stronger effect = lower value) of the same compound?
The normalized growth was 1.02 (inactive).

What about the normalized growth (locus YBR231C, strain swc5, stronger effect = lower value) of the same compound?
The normalized growth was 1 (inactive).

What about the normalized growth (locus YBR279W, strain paf1, stronger effect = lower value) of the same compound?
Its normalized growth is 0.994 (inactive).

And the normalized growth (locus YCL011C, strain gbp2, stronger effect = lower value)?
Its normalized growth is 0.937 (inactive).

What about the normalized growth (locus YCL016C, strain dcc1, stronger effect = lower value) of the same compound?
The normalized growth was 0.916 (inactive).

What about the normalized growth (locus YCL029C, strain bik1, stronger effect = lower value) of the same compound?
The normalized growth was 0.842 (active).

And the normalized growth (locus YCL061C, strain MRC1, stronger effect = lower value)?
The normalized growth was 0.961 (inactive).

And the normalized growth (locus YCL069W, strain vba3, stronger effect = lower value)?
Its normalized growth is 1.01 (inactive).

What about the normalized growth (locus YCR088W, strain abp1, stronger effect = lower value) of the same compound?
The normalized growth was 1.05 (inactive).

What about the normalized growth (locus YDL005C, strain med2, stronger effect = lower value) of the same compound?
The normalized growth was 1.03 (inactive).

And the normalized growth (locus YDL035C, strain GPR1, stronger effect = lower value)?
Its normalized growth is 0.697 (active).

And the normalized growth (locus YDL040C, strain nat1, stronger effect = lower value)?
Its normalized growth is 1.05 (inactive).

What about the normalized growth (locus YDL074C, strain BRE1, stronger effect = lower value) of the same compound?
Its normalized growth is 0.792 (inactive).

And the normalized growth (locus YDL101C, strain DUN1, stronger effect = lower value)?
Its normalized growth is 0.918 (inactive).

And the normalized growth (locus YDL185W, strain tfp1, stronger effect = lower value)?
The normalized growth was 0.949 (inactive).

What about the normalized growth (locus YDL192W, strain arf1, stronger effect = lower value) of the same compound?
The normalized growth was 0.838 (active).

What about the normalized growth (locus YDR001C, strain nth1, stronger effect = lower value) of the same compound?
Its normalized growth is 1.05 (inactive).

And the normalized growth (locus YDR069C, strain doa4, stronger effect = lower value)?
Its normalized growth is 0.979 (inactive).

And the normalized growth (locus YDR101C, strain arx1, stronger effect = lower value)?
The normalized growth was 0.95 (inactive).

And the normalized growth (locus YDR137W, strain rgp1, stronger effect = lower value)?
The normalized growth was 0.48 (active).

And the normalized growth (locus YDR159W, strain sac3, stronger effect = lower value)?
The normalized growth was 0.938 (inactive).

And the normalized growth (locus YDR162C, strain NBP2, stronger effect = lower value)?
The normalized growth was 0.585 (active).

And the normalized growth (locus YDR195W, strain ref2)?
The normalized growth was 1.44 [resistant] (active).

What about the normalized growth (locus YDR297W, strain sur2, stronger effect = lower value) of the same compound?
The normalized growth was 1.02 (inactive).

What about the normalized growth (locus YDR318W, strain mcm21, stronger effect = lower value) of the same compound?
The normalized growth was 0.764 (active).

What about the normalized growth (locus YDR334W, strain swr1, stronger effect = lower value) of the same compound?
Its normalized growth is 1.08 (inactive).

And the normalized growth (locus YDR335W, strain msn5, stronger effect = lower value)?
Its normalized growth is 1.02 (inactive).

What about the normalized growth (locus YDR388W, stronger effect = lower value) of the same compound?
The normalized growth was 0.935 (inactive).

What about the normalized growth (locus YDR392W, strain spt3, stronger effect = lower value) of the same compound?
The normalized growth was 0.224 (active).

What about the normalized growth (locus YDR502C, strain sam2, stronger effect = lower value) of the same compound?
Its normalized growth is 0.749 (active).

What about the normalized growth (locus YEL003W, strain gim4, stronger effect = lower value) of the same compound?
The normalized growth was 0.977 (inactive).

What about the normalized growth (locus YEL037C, strain rad23, stronger effect = lower value) of the same compound?
The normalized growth was 1.03 (inactive).

What about the normalized growth (locus YEL061C, strain CIN8 (second series), stronger effect = lower value) of the same compound?
Its normalized growth is 1.04 (inactive).

What about the normalized growth (locus YEL061C, strain CIN8, stronger effect = lower value) of the same compound?
The normalized growth was 0.908 (active).

And the normalized growth (locus YER015W, strain faa2, stronger effect = lower value)?
The normalized growth was 1.04 (inactive).

What about the normalized growth (locus YER016W, strain bim1, stronger effect = lower value) of the same compound?
Its normalized growth is 1.03 (inactive).

What about the normalized growth (locus YER110C, stronger effect = lower value) of the same compound?
Its normalized growth is 1.03 (inactive).

What about the normalized growth (locus YER111C, strain swi4, stronger effect = lower value) of the same compound?
The normalized growth was 1.03 (inactive).

What about the normalized growth (locus YER155C, strain BEM2 (second series), stronger effect = lower value) of the same compound?
Its normalized growth is 1 (inactive).

And the normalized growth (locus YER155C, strain BEM2, stronger effect = lower value)?
Its normalized growth is 0.856 (active).

What about the normalized growth (locus YER167W, strain BCK2, stronger effect = lower value) of the same compound?
The normalized growth was 0.872 (active).

And the normalized growth (locus YFR010W, strain ubp6, stronger effect = lower value)?
Its normalized growth is 0.9 (active).

What about the normalized growth (locus YGL078C, strain dbp3, stronger effect = lower value) of the same compound?
The normalized growth was 0.931 (inactive).

What about the normalized growth (locus YGL086W, strain mad1, stronger effect = lower value) of the same compound?
Its normalized growth is 0.9 (active).

What about the normalized growth (locus YGL167C, strain pmr1, stronger effect = lower value) of the same compound?
The normalized growth was 1.03 (inactive).

What about the normalized growth (locus YGL173C, strain kem1, stronger effect = lower value) of the same compound?
Its normalized growth is 0.943 (inactive).

And the normalized growth (locus YGL227W, strain vid30, stronger effect = lower value)?
Its normalized growth is 1.06 (inactive).

What about the normalized growth (locus YGL240W, strain doc1, stronger effect = lower value) of the same compound?
Its normalized growth is 0.968 (inactive).

And the normalized growth (locus YGL248W, strain PDE1, stronger effect = lower value)?
The normalized growth was 0.696 (active).

And the normalized growth (locus YGL253W, strain hxk2, stronger effect = lower value)?
The normalized growth was 0.87 (active).

And the normalized growth (locus YGR078C, strain PAC10, stronger effect = lower value)?
The normalized growth was 0.843 (active).

And the normalized growth (locus YGR135W, strain pre9, stronger effect = lower value)?
The normalized growth was 0.711 (active).

What about the normalized growth (locus YHR013C, strain ard1, stronger effect = lower value) of the same compound?
Its normalized growth is 0.899 (inactive).

And the normalized growth (locus YHR027C, strain rpn1, stronger effect = lower value)?
The normalized growth was 1.03 (inactive).

What about the normalized growth (locus YHR030C, strain SLT2, stronger effect = lower value) of the same compound?
The normalized growth was 0.785 (active) and 0.897 (inactive).

And the normalized growth (locus YHR079C, strain IRE1 (second series), stronger effect = lower value)?
Its normalized growth is 0.94 (inactive).

And the normalized growth (locus YHR079C, strain IRE1, stronger effect = lower value)?
Its normalized growth is 0.893 (inactive).

And the normalized growth (locus YHR094C, strain hxt1, stronger effect = lower value)?
Its normalized growth is 1.03 (inactive).

And the normalized growth (locus YHR129C, strain ARP1, stronger effect = lower value)?
Its normalized growth is 0.766 (active).

And the normalized growth (locus YHR142W, strain chs7, stronger effect = lower value)?
The normalized growth was 0.853 (active).

What about the normalized growth (locus YHR200W, strain rpn10, stronger effect = lower value) of the same compound?
The normalized growth was 0.883 (active).

And the normalized growth (locus YIL066C, strain RNR3, stronger effect = lower value)?
Its normalized growth is 0.628 (active).

And the normalized growth (locus YIL073C, strain SPO22, stronger effect = lower value)?
The normalized growth was 0.735 (inactive).

And the normalized growth (locus YIL125W, strain kgd1, stronger effect = lower value)?
The normalized growth was 0.98 (inactive).

And the normalized growth (locus YIR030C, strain dcg1, stronger effect = lower value)?
Its normalized growth is 0.868 (active).

What about the normalized growth (locus YJL092W, strain hpr5, stronger effect = lower value) of the same compound?
Its normalized growth is 0.988 (inactive).

And the normalized growth (locus YJL095W, strain BCK1 (second series), stronger effect = lower value)?
Its normalized growth is 0.923 (inactive).

And the normalized growth (locus YJL095W, strain BCK1, stronger effect = lower value)?
The normalized growth was 0.309 (active) and 0.911 (inactive).

And the normalized growth (locus YJL115W, strain asf1, stronger effect = lower value)?
Its normalized growth is 1.04 (inactive).

What about the normalized growth (locus YJL129C, strain trk1, stronger effect = lower value) of the same compound?
Its normalized growth is 0.948 (inactive).

And the normalized growth (locus YJL134W, strain LCB3, stronger effect = lower value)?
Its normalized growth is 1.02 (inactive).

What about the normalized growth (locus YJL154C, strain vps35, stronger effect = lower value) of the same compound?
Its normalized growth is 1.06 (inactive).

What about the normalized growth (locus YJL164C, strain tpk1, stronger effect = lower value) of the same compound?
Its normalized growth is 0.859 (active).

What about the normalized growth (locus YJL166W, strain qcr8, stronger effect = lower value) of the same compound?
The normalized growth was 0.877 (active).

What about the normalized growth (locus YJL168C, strain set2, stronger effect = lower value) of the same compound?
Its normalized growth is 1.03 (inactive).

And the normalized growth (locus YJL187C, strain SWE1 (second series), stronger effect = lower value)?
Its normalized growth is 0.796 (active).

And the normalized growth (locus YJL187C, strain SWE1, stronger effect = lower value)?
The normalized growth was 1.03 (inactive).

And the normalized growth (locus YJR043C, strain POL32, stronger effect = lower value)?
Its normalized growth is 0.895 (inactive).

What about the normalized growth (locus YJR066W, strain TOR1, stronger effect = lower value) of the same compound?
Its normalized growth is 0.875 (inactive).

What about the normalized growth (locus YJR075W, strain HOC1, stronger effect = lower value) of the same compound?
Its normalized growth is 0.857 (active).

What about the normalized growth (locus YKL009W, strain mrt4, stronger effect = lower value) of the same compound?
The normalized growth was 0.832 (active).
